Reference: PubChem BioAssay AID2501 (Southern Research Specialized Biocontainment Screening …, 2010)
Among all 2,200 compounds or so, about 1,200 (55%) were called active. Cut-off not given; nearly all actives show IC50 up to about 92 µM. The set was probably picked from earlier hits. Some of the results follow.

Assay: counter assay for TAg ATPase ADP read-out – biochemical, ADP-Hunter, fluorescence, counter-screen (AID 2501);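 further: purified T antigen ATPase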
Conditions: series mostly up to 100 µM

Row | Structure (SMILES) | IC50
1 | Cn1c(CCN2CCCCCC2)nc2cc(NC(=O)Nc3ccccc3)ccc21 | inactive
2 | COc1ccc(NS(=O)(=O)c2ccc(NS(=O)(=O)c3ccc(SC)cc3)cc2)c(OC)c1 | inactive
3 | Cc1ccc(S(=O)(=O)N2[C@@H](c3ccc(Cl)cc3)C(C(=O)O)=CC[C@H]2c2ccc(C(C)C)cc2)cc1 | inactive
4 | O=C(c1ccc2ncsc2c1)N1CCN(c2ccc(O)cc2)CC1 | 3.9 µM (active)
5 | N#C/C(=C\c1cccc(Cl)c1)C(=O)c1ccccc1 | inactive
6 | Cc1cccc(C)c1NC(=S)Nc1ccccc1C(=O)NCc1ccco1 | inactive
7 | C[c-]1[c-](C)[c-](C)[c-](C)[c-]1C.[Fe].c1cc2nccc(N3CCCC3)[c-]2c1 (stereo unspecified) | 5.8 µM (active)
8 | Oc1ccc(/C=N/NC(=S)NCC2CCCO2)cc1 (stereo unspecified) | 2.58 µM (active)
9 | C/C(CC(=O)Nc1ccc2ccccc2c1)=N\NC(=O)c1ccc(O)c(O)c1 | 5.4 µM (active)
10 | COc1ccc(NC2CCCN(C(=O)c3cccc(C(F)(F)F)c3)C2)cc1OC (stereo unspecified) | 12 µM (active)
11 | CN(C)c1ccc(-c2nc3cnccn3c2Nc2ccc3c(c2)OCCO3)cc1 | 11.3 µM (active)
12 | O=[N+]([O-])c1cc(Cc2ccccc2)cc(C=Nc2ccc(N3CCOCC3)cc2)c1O | 3.16 µM (active)
13 | CCN1CCC[C@H]1CNC(=O)c1c(O)c(Cl)cc(Cl)c1OC | inactive
14 | O=[N+]([O-])c1cc([N+](=O)[O-])c2cccnc2c1Oc1ccccc1O | 21.8 µM (active)
15 | CC/C(=N\NC(=O)CCC(=O)NCc1ccccc1)c1ccc(O)cc1 | 9.43 µM (active)
16 | CC(=O)O[C@H]1C[C@@]2(C)[C@@H](C[C@@H](O)[C@H]3[C@@]4(C)CC[C@@H](O)[C@@H](C)C4CC[C@@]32C)/C1=C(\CCC=C(C)C)C(=O)O (stereo partly specified) | inactive
17 | CC(C)C(=O)Nc1ccc(O)c(-c2csc(N)n2)c1 | 10.3 µM (active)
18 | O=S(=O)(Nc1c(O)ccc2ccccc12)c1ccc(F)cc1 | inactive
19 | CN(C)c1ccc(CNc2ccc3c(c2)ncn3C)cc1 | 13.5 µM (active)
20 | COc1ccc(-c2c(C)nn3c(-c4ccccc4)cc(C)nc23)cc1 | inactive
21 | C(=Nc1ccc(Nc2ccccc2)cc1)c1ccc2ccccc2c1 | 6.4 µM (active)

Row | Structure (SMILES) | IC50
22 | O=C(O)Cc1nn(Cc2ccc(Cl)cc2)c(=O)c2ccccc12 | inactive
23 | CCc1c(C(=O)c2ccc(Cl)cc2)oc2c(C)c3oc(=O)cc(C)c3cc12 | inactive
24 | CCCN1CCN(C(=O)c2cc(COc3ccc4ncccc4c3)on2)CC1 | inactive
25 | O=C(Nc1ccc(O)cc1)c1ccc(NC(=O)C2CCCO2)cc1 (stereo unspecified) | 7.4 µM (active)
26 | CCOC(=O)c1c(C)[nH]c(C(=O)OCC(=O)Nc2cc(Cl)ccc2OC)c1C | inactive
27 | C=CCNc1nnc(SC2CC(=O)N(c3ccc(OC)cc3)C2=O)s1 (stereo unspecified) | 11.2 µM (active)
28 | CCCNC(=O)c1ccc2c(=O)c(O)c(-c3cccc(Br)c3)[nH]c2c1 | inactive
29 | C[C@H](CCC(=O)O)[C@H]1CC[C@H]2[C@@H]3CC[C@@H]4C[C@H](O)CC[C@]4(C)[C@H]3CC[C@]12C | inactive
30 | O=C(CN1CCN(c2ccc(O)cc2)CC1)Nc1ccc2c(c1)OCCO2 | 6.55 µM (active)
31 | COc1cc(Cl)ccc1NC(=O)COc1ccccc1C(=O)N1CCN(c2ccc(O)cc2)CC1 | 6.1 µM (active)
32 | CN(C)c1ccc(N/C=C/C(=O)c2ccccc2)cc1 | 3.25 µM (active)
33 | C/C=C/c1cc(CN2CCN(c3ccc(OC)cc3)CC2)c(O)c(OC)c1 | 32.1 µM (active)
34 | Cn1c(CCC(=O)Nc2cc(S(C)(=O)=O)ccc2Cl)nc2cc(S(=O)(=O)N3CCOCC3)ccc21 | inactive
35 | COC/C=C/C1=CC2=CC(=O)C(C)(O)C(=O)C2=CO1 (stereo unspecified) | inactive
36 | Cn1cccc1/C=N/N1CCN(c2ccccn2)CC1 | 7.28 µM (active)
37 | COc1ccc(-n2c(=S)[nH]c3cc(C(=O)NCc4ccco4)ccc3c2=O)c(OC)c1 | inactive
38 | CN1CCC(=C(c2ccccc2)c2ccc(Br)cc2)CC1 | inactive
39 | COc1cc(/C=C2\SC(=S)N(NS(=O)(=O)c3ccc(C)cc3)C2=O)ccc1O | 8.48 µM (active)
40 | COc1cc(/C=N/NC(=O)Cn2nnc3ccccc32)ccc1O | 2.86 µM (active)
41 | Cc1cc2c(N=O)c(NO)ccc2[nH]1 | 24.4 µM (active)
42 | CCN(CC)c1ccc(NC(=O)CSc2nnc3nc(C)cc(C)n23)cc1 | 2.92 µM (active)

Row | Structure (SMILES) | IC50
43 | CN=C1S/C(=C\c2ccc(O)c(OC)c2)C(=O)N1C | 4.35 µM (active)
44 | CCOC(=O)C1CCN(C(=O)COC(=O)CSc2ccc([N+](=O)[O-])cc2)CC1 | inactive
45 | CCCn1c(SC(C)C(=O)O)nc2ccccc21 (stereo unspecified) | inactive
46 | Cc1onc(-c2c(F)cccc2Cl)c1C(=O)OCC(=O)NC(c1ccccc1)c1ccccc1 | inactive
47 | Cc1ccc(S(=O)(=O)Cc2cc(F)c([N+](=O)[O-])cc2[N+](=O)[O-])cc1 | inactive
48 | COc1cc(Cn2c(-c3ccc(O)c(OC)c3)nc3ccccc32)ccc1O | 0.9 µM (active)
49 | CC(C)n1c(=S)[nH]c2c1c(=O)[nH]c(=O)n2C | 92 µM (active)
50 | Cc1ccc(NC(=O)COc2ccc(C3SCCS3)cc2)cc1 | inactive
51 | CCn1cc(CN2CCC(n3nccc3NC(=O)c3ccccc3OC)CC2)cn1 | inactive
52 | COc1cc(/C=C2\SC(=S)N(C(Cc3ccccc3)C(=O)O)C2=O)ccc1O (stereo unspecified) | 6.37 µM (active)
53 | COc1cc(OC)c2c(c1O)OC(c1ccccc1)CC2=O (stereo unspecified) | inactive
54 | CCOC(=O)c1c(NC(C)=O)sc2c(O)c(Br)cc(Br)c12 | 28.4 µM (active)
55 | COC(=O)CC1SC(=O)NC1=Nc1ccc(O)cc1 (stereo unspecified) | 4.34 µM (active)
56 | CCOC(=O)c1ccc(-c2c(-c3ccc4c(c3)OCO4)noc2-c2ccsc2)cc1F | inactive
57 | NNC(=O)c1cc(-c2ccccc2)sc1N | 8.67 µM (active)
58 | COc1ccc2c(=O)c3c(=O)n(Cc4ccco4)c(-c4ccco4)nc3oc2c1 | inactive
59 | CC(=O)N(c1ccc2oc(=O)sc2c1)S(=O)(=O)c1ccccc1 | 62.1 µM (active)
60 | O=c1cc(CN2CCN(c3ccc(O)cc3)CC2)nc2scc(-c3ccccc3)n12 | 9.38 µM (active)
61 | COc1ccccc1C(NC(C)=O)c1c(O)ccc2ccc(O)cc12 (stereo unspecified) | inactive
